Measurements taken from article PMC5540273 (PLoS ONE, 2017).
pKd: −log10 of the molar value. Where “and” joins values, the source holds several entries; their conditions need not be identical. Equal values may be shown once.

What follows are compounds tested on PIK3CB.
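Also: kd values determined as follow-up on hits from a single-replicate KINOMEscan panel screen.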

Structure (SMILES) | pKd
Cc1c(Cn2ccn3c(=O)cc(N4CCOCC4)nc23)cccc1C(F)(F)F [GSK2289044] | 8.82
CSc1nn2c(=O)cc(N3CCOCC3)nc2n1Cc1cccc(C(F)(F)F)c1C [GSK2363608] | 9.32 and 9.59
O=c1cc(N2CCOCC2)nc2n(Cc3cccc(Cl)c3Cl)ccn12 [GSK2286295] | 8.46
CS(=O)(=O)c1ccc(-c2c(-c3ncn[nH]3)sc(N3CCOCC3)c2C#N)cc1 | 7.11

These compounds were tested on PIK3CD.

Structure (SMILES) | pKd
Cc1c(Cn2ccn3c(=O)cc(N4CCOCC4)nc23)cccc1C(F)(F)F [GSK2289044] | 6.77
CSc1nn2c(=O)cc(N3CCOCC3)nc2n1Cc1cccc(C(F)(F)F)c1C [GSK2363608] | 7.19 and 7.33
O=c1cc(N2CCOCC2)nc2n(Cc3cccc(Cl)c3Cl)ccn12 [GSK2286295] | 7.10
Cc1ccc(C(=O)Nc2ccc(Nc3ccnc4cc(-c5ccccn5)ccc34)cc2O)cc1.Cl [GW440146] | < 5.00

The compounds below were run on T1, PIK4CB.
T1 construct: gene PI4KB

Structure (SMILES) | pKd
Cl.NC(=O)c1cccc(Nc2nccc(Nc3ccc(Oc4cccc(Cl)c4)c(Cl)c3)n2)c1 [GW659008] | < 5.00
Cc1cc(N2Cc3ccccc3C2)nc(Nc2ccc(S(=O)(=O)N3CCOCC3)cc2)n1.Cl [GSK1669917] | < 5.00
CS(=O)(=O)c1ccc(-c2nc3n(c2-c2ccncc2)CCC3)cc1 [SKF-105942] | < 5.00

The compounds below were run on PIKFYVE.

Structure (SMILES) | pKd
COc1ccc2nc(-c3cccc(C)n3)nc(Nc3ccncc3)c2c1 [GSK204919] | 5.92
Cc1cccc(-c2nc(Nc3ccc4[nH]ncc4c3)c3ccccc3n2)n1 [GW857175] | 6.15
O=C(Nc1n[nH]c2cc(-c3cccc(F)c3F)ccc12)C1CC1 [SB-733894] | < 5.00
